As a reminder, the AC50 is the concentration at which the activity in the assay is half-maximal.

Molecules are shown by their SMILES. Values joined by “and” are separate entries in the source; they are usually repeats but may differ in a detail not shown here. Equal values may be shown once. A structure can be active in one record and inactive in another. Active and inactive are the calls of the source. How the source made its calls: active means hit-call score of the fitted dose curve at least 0.9, where 1 is the maximum; inactive means score below 0.9.

Chain of Myc proto-oncogene protein (Homo sapiens) (P01106 whole entry, looked up): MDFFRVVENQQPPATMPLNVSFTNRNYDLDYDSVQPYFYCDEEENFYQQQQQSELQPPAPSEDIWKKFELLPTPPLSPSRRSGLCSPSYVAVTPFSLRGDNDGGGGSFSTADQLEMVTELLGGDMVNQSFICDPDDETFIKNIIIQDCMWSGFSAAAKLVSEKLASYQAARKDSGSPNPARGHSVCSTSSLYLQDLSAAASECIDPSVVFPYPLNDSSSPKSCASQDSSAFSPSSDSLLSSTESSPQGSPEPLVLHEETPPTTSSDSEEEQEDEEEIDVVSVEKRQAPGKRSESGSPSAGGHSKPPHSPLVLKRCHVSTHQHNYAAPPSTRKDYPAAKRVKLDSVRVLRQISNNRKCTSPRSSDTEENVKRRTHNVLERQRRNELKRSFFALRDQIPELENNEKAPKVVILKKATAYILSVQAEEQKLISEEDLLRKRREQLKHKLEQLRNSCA

This experiment has as its target Myc proto-oncogene protein (Homo sapiens) (UniProt P01106). Kind of experiment: ATG_Myc_CIS: Attagene CIS-FACTORIAL HepG2 Assay for human Myelocytomatosis (Myc) Proto-Oncogene Transcription Factor (AID 2282990). The settings on record: HepG2, Attagene cis-reporter transcription factor activity; actives raise or lower the signal. As to the method: ATG_CIS is a cell-based, multiplexed-readout assay that uses HepG2, a human liver cell line, with measurements taken at 24 hours after chemical dosing in a 24-well plate.ATG_Myc_CIS is one of 52 assay component(s) measured or calculated from the ATG_CIS assay. It is designed to make measurements of mRNA induction, a form of inducible reporter, as detected with fluorescence intensity signals by Reverse transcription polymerase chain reaction (RT-PCR) and Capillary electrophoresis technology.Data from the assay component ATG_Myc_CIS was analyzed into 1 assay endpoint. This assay endpoint, ATG_Myc_CIS, was analyzed with bidirectional fitting relative to DMSO as the negative control and baseline of activity. Using a type of inducible reporter, measures of mRNA for gain or loss-of-signal activity can be used to understand the reporter gene at the transcription factor-level as they relate to the gene MYC. Furthermore, this assay endpoint can be referred to as a primary readout, because this assay has produced multiple assay endpoints where this one serves a reporter gene function. To generalize the intended target to other relatable targets, this assay endpoint is annotated to the dna binding intended target family, where the subfamily is basic helix-loop-helix leucine zipper.
Human liver HepG2 cells are transiently transfected with multiple reporter transcription units (MRTUs) in 6-well plates using FuGene 6 reagent (Roche; 3 ml FuGene/1 mg DNA). The MRTU constructs are regulated by a cis-regulating element (promoter). […] A major difference between the CIS and TRANS system is that in CIS activities of endogenous TFs are measured, whereas the TRANS assay evaluates changes in activities of exogenous, chimeric NR-Gal4 proteins. […] At the end of 24 hour incubation, total RNA was isolated using TriZol reagent (Invitrogen). The isolated RNA is then reverse-transcribed using oligo(dT) primer and Mo-MLV reverse transcriptase (Invitrogen) with DNAse I (Ambion) treatment for 30 min. The one-tenth of the produced cDNA was amplified by PCR using Taq DNA polymerase (Invitrogen) and two reporter sequence-specific primers. The PCR products were fluorescently labeled by primer extension with 6-arboxyfluorescein (6-FAM) 5'-labeled reporter sequence-specific primer (2 min at 95 C, 20 s at 68 C and 10 min at 72 C) and these products were digested with 5U of HpaI (New England Biolabs) for 2h at 37 C. The fragments were purified using Qiaquick PCR columns (Qiagen), analyzed on an ABI 3130xL genetic analyzer (Applied Biosystems) with peak positions identified by using a set of X-rhodamine (ROX)-labeled MapMarker1000 molecular weight standards (BioVentures). The raw capillary electrophoresis data was processed using Attagraph software (Attagene).
In the case of `CCOC1Oc2ccc(OS(C)(=O)=O)cc2C1(C)C` (stereo not given), the compound was classed as inactive. The same measure, in the same setting: then `CCc1ccc(C(=O)NN(C(=O)c2cc(C)cc(C)c2)C(C)(C)C)cc1`, with “inactive”; and `COP(=O)(OC)OC=C(Cl)Cl`, with “inactive”; and `CNC(=O)Oc1ccccc1OC(C)C`, with “inactive”. As to `CCC(C)Nc1c([N+](=O)[O-])cc(C(C)(C)C)cc1[N+](=O)[O-]` (stereo not given), the compound was classed as inactive.

Consider `CC[C@H](C)[C@H]1O[C@]2(C=C[C@@H]1C)C[C@@H]1C[C@@H](C/C=C(\C)[C@@H](O[C@H]3C[C@H](OC)[C@@H](O[C@H]4C[C@H](OC)[C@@H](O)[C@H](C)O4)[C@H](C)O3)[C@@H](C)/C=C/C=C3\CO[C@@H]4[C@H](O)C(C)=C[C@@H](C(=O)O1)[C@]34O)O2` (tested in a mixture with another compound), for which the compound was classed as inactive. The same measure, in the same setting: to `CNC(=O)/C=C(\C)OP(=O)(OC)OC` belongs “inactive”; to `CC(C)N(C(=O)COc1nnc(C(F)(F)F)s1)c1ccc(F)cc1`, “inactive”. Still for that read-out and setting: to `N#Cc1c(Cl)c(Cl)c(Cl)c(C#N)c1Cl` belongs “inactive”.

Consider `CCCN(CCOc1c(Cl)cc(Cl)cc1Cl)C(=O)n1ccnc1`, for which the result was inactive.

Regarding `CNC(=O)CSP(=S)(OC)OC`, the compound was called inactive. In the case of `CCC(C)(C)C(=O)OC1=C(c2ccc(Cl)cc2Cl)C(=O)OC12CCCCC2`, the AC50 is 4.04 µM (active). For `O=C(NC(=O)c1c(F)cccc1F)Nc1ccc(OC(F)(F)C(F)OC(F)(F)F)c(Cl)c1` (stereo not given), the call was inactive. Turning to `COP(=S)(OC)Oc1ccc([N+](=O)[O-])cc1`, the compound was classed as inactive. On the same count and under the same terms, then `COC(=O)c1ccccc1S(=O)(=O)NC(=O)N(C)c1nc(C)nc(OC)n1`, with “inactive”; and `O=C(Nc1ccccc1)Nc1cnns1`, with “inactive”.

On to `O=S1OCC2C(CO1)C1(Cl)C(Cl)=C(Cl)C2(Cl)C1(Cl)Cl` (stereo not given), for which the call was inactive. Consider `[2H]C1([2H])[n+]2ccccc2-c2cccc[n+]2C1([2H])[2H]`, for which the AC50 is 13.3 µM (active).

In the case of `O=[N+]([O-])/N=C1\NCCN1Cc1ccc(Cl)nc1`, the result was inactive.

For the compound `O=S(=O)(O)C(F)(F)C(F)(F)C(F)(F)C(F)(F)C(F)(F)C(F)(F)C(F)(F)C(F)(F)F`, the compound was classed as inactive; the AC50 is 23 µM (active) and 48.3 µM (active).

Consider `Oc1cc(Cl)ccc1Oc1ccc(Cl)cc1Cl`, for which the outcome was inactive and the AC50 is 10.6 µM (active).

Regarding `C#CCN1C(=O)COc2cc(F)c(N3C(=O)C4=C(CCCC4)C3=O)cc21`, the call was inactive. On the same count and under the same terms, to `CCCN(CCC)c1c([N+](=O)[O-])cc(C(F)(F)F)cc1[N+](=O)[O-]` belongs “inactive”; to `O=C(O)CCCOc1ccc(Cl)cc1Cl`, “inactive”. Still for that read-out and setting: to `COc1nn(CSP(=S)(OC)OC)c(=O)s1` belongs “inactive”; to `CCS(=O)(=O)c1cccnc1S(=O)(=O)NC(=O)Nc1nc(OC)cc(OC)n1`, “inactive”.

In the case of `Clc1ccccc1-c1nnc(-c2ccccc2Cl)nn1`, the call was inactive.

On to `C[C@H]1[C@H](c2ccc(Cl)cc2)SC(=O)N1C(=O)NC1CCCCC1`, for which the call was inactive.

For the compound `CC1(c2ccc(Oc3ccccc3)cc2)OC(=O)N(Nc2ccccc2)C1=O` (stereo not given), the result was inactive. For the compound `CCN(CC)C(=O)SCc1ccc(Cl)cc1`, the call was inactive. Still for that read-out and setting: to `COc1cc(OC)nc(NC(=O)NS(=O)(=O)c2cc(NC=O)ccc2C(=O)N(C)C)n1` belongs “inactive”; to `CNC(=O)Oc1cccc(N=CN(C)C)c1`, “inactive”. Same read-out and setting: then `N#CN`, with “inactive”. As to `CCC(C)(NC(=O)c1cc(Cl)c(C)c(Cl)c1)C(=O)CCl` (stereo not given), the result was inactive. On the same count and under the same terms, then `CN1CSC(=S)N(C)C1`, with “inactive”; and `ClC1C(Cl)C(Cl)C(Cl)C(Cl)C1Cl` (stereo not given), with “inactive”; and `O=C(O)C(F)(F)C(F)(F)C(F)(F)C(F)(F)C(F)(F)C(F)(F)C(F)(F)F`, with “inactive”. The same measure, in the same setting: to `O=C(O)COc1ccc(Cl)cc1Cl` belongs “inactive”.

The values are drawn from PubChem BioAssay (EPA / NIEHS).
